# Results filed as inconclusive are left out. Unmarked numbers belong to inactive results. Calls follow the shape of the dose curve; as a rule, active = well fitted curve in the direction sought with a large enough effect; inconclusive = small, poorly fitted or top-dose-only effect, or effect the other way, or another doubt; inactive = no such curve, though single readings can be large or run the other way.
# Test: Confirmatory Assay to Find Inhibitors of T. brucei phosphofructokinase: Cytotoxictity in KB-3-1
# Settings: KB-3-1 human cells cytotoxicity counter-screen; series mostly up to 46.1 µM; activity change, negative = cytotoxicity: at the top concentration
# From the text: Various species of the protozoan family Trypanosomatidae are responsible for a range of serious human diseases in tropical and subtropical areas of the world. […] Many of the disorders caused by trypanosomatids are fatal if left untreated, but most currently used drugs are inefficient and toxic.
# Oxidative metabolism involving the mitochondrial tricarboxylic acid cycle and oxidative phosphorylation are repressed in these parasites, and recent RNA interference (RNAi) experiments have shown that even partial depletion of certain individual glycolytic enzymes can lead to the death of cultured parasites. One such glycolytic enzyme, phosphofructokinase (PFK), catalyzes the formation of fructose-1,6-bisphosphate (F1,6BP) and ADP from fructose-6-phosphate (F6P) and ATP, and in many metabolic circumstances makes an important contribution to the control of flux through the glycolytic pathway. As a specific glycolytic target, PFK is particularly attractive as it catalyzes the first irreversible step in glycolysis, and structural and kinetic studies have shown very substantial and essential differences from corresponding host enzymes, allowing for the discovery of parasite-selective inhibitors.
# Confirmed qHTS active compounds were tested for toxicity against the KB-3-1 human cervical carcinoma cell lines. This line havs historically been used as representative human cells in in vitro Trypanosoma assays, and so provide a relevant surrogate for human cells in testing Tb PFK inhibitor toxicity.
# NIH Chemical Genomics Center [NCGC]
# NIH Molecular Libraries Probe Centers Network [MLPCN]
# Assay Submitter (PI): Malcom Walkinshaw, University of Edinburg
# KB-3-1 cells were dispensed into white solid 1536-microwell plates in 5 uL media (high glucose DMEM, 10% FBS) with a Thermo Multidrop. The plates were incubated at 37 degrees Celsius for 2 hours, and subsequently treated with compounds using the Kalypsys pin tool, delivering 23 nL of test compounds to each well. The plates were then incubated for an additional 72 hours at 37 degrees Celsius. Cytotoxicity was assessed by adding 2.5 uL of Cell-Titer Glo (Promega, Madison, WI) via Multidrop, incubating at room temperature for 10 min and reading luminescence on the Perkin Elmer ViewLux using a 1 second exposure and 1x binning. DMSO-treated cells were included as negative control, while media-only wells were used as a positive control equivalent to 100% cell toxicity for the sake of data normalization.
row,SMILES,"activity change, negative = cytotoxicity [%]"
1,Cc1cc(NS(=O)(=O)c2ccc(NC(=O)Cc3ccc(Cl)cc3)cc2)no1,-0.216
2,Cc1cc(NS(=O)(=O)c2ccc(NC(=O)Cc3cccc(Cl)c3)cc2)no1,-2.52
3,Cc1cc(NS(=O)(=O)c2ccc(NC(=O)Cc3ccc(C)c(F)c3)cc2)no1,-3.65
4,Cc1cc(NS(=O)(=O)Cc2ccc(NC(=O)Cc3ccc(Cl)c(Cl)c3)cc2)no1,-0.6
5,O=C(Cc1ccc(Cl)c(Cl)c1)Nc1ccc(S(=O)(=O)Nc2ccc(C(=O)O)cc2)cc1,8.3
6,O=C(Cc1ccc(Cl)c(Cl)c1)Nc1ccc(S(=O)(=O)Nc2ccon2)cc1,-0.619
7,COc1ccc(CC(=O)Nc2ccc(S(=O)(=O)Nc3cc(C)on3)cc2)cc1OC,-4.67
8,O=C(Cc1ccc(Cl)c(Cl)c1)Nc1ccc(S(=O)(=O)Nc2cccc(C(=O)O)c2)cc1,11.4
9,Cc1cc(NS(=O)(=O)c2cccc(NC(=O)Cc3ccc(Cl)c(Cl)c3)c2)no1,-5.11
10,O=C(Cc1ccc(Cl)c(Cl)c1)Nc1ccc(S(=O)(=O)O)cc1,6.38
11,Cc1cc(NS(=O)(=O)c2ccc(NC(=O)CCc3ccc(Cl)c(Cl)c3)cc2)no1,-12.1
12,Cc1cc(NS(=O)(=O)c2ccc(N(C)C(=O)Cc3ccc(Cl)c(Cl)c3)cc2)no1,-0.538
13,Cc1cc(NS(=O)(=O)CCNC(=O)Cc2ccc(Cl)c(Cl)c2)no1,11.2
14,O=C(Cc1ccc(Cl)c(Cl)c1)Nc1ccc(S(=O)(=O)Nc2cncnc2)cc1,5.74
15,Cc1cc(NS(=O)(=O)C2CCN(C(=O)Cc3ccc(Cl)c(Cl)c3)CC2)no1,-7.05
16,Cc1cc(N[S+](=O)([O-])c2ccc3cc(NC(=O)Cc4ccc(Cl)c(Cl)c4)ccc3c2)no1,-2.44
17,Cc1cc(NC(=O)c2ccc(NC(=O)Cc3ccc(Cl)c(Cl)c3)cc2)no1,0.287
18,Cc1cc(NS(=O)(=O)c2ccc(NC(=O)Cc3ccc4ccccc4c3)cc2)no1,9.72
19,Cc1cc(NS(=O)(=O)c2ccc(NC(=O)Cc3ccc(Cl)cc3Cl)cc2)no1,5.04
20,Cc1cc(NS(=O)(=O)c2ccc(NC(=O)c3ccc(Cl)c(Cl)c3)cc2)no1,-2.15
21,Cc1cc(NS(=O)(=O)c2ccc(NCCc3ccc(Cl)c(Cl)c3)cc2)no1,2.76
22,Cc1cc(NS(=O)(=O)c2ccc(NC(=O)Cc3ccc(C)c(C)c3)cc2)no1,-4.17
23,Cc1cc(NS(=O)(=O)c2ccc(NC(=O)Cc3ccc(Cl)c(F)c3)cc2)no1,-4.78
24,Cc1cc(NS(=O)(=O)c2ccc(NS(=O)(=O)Cc3ccc(Cl)c(Cl)c3)cc2)no1,7.09
25,Cc1cc(NS(=O)(=O)c2ccc(C(=O)NCc3ccc(Cl)c(Cl)c3)cc2)no1,21.8
26,Cc1cc(NS(=O)(=O)c2ccc(NC(=O)C(C)(C)c3ccc(Cl)c(Cl)c3)cc2)no1,13.5
27,Cc1cc(NS(=O)(=O)c2ccc(NC(=O)Cc3ccc(Cl)c(Cl)c3)cc2)n(C)n1,4.89
28,COc1ccc(CC(=O)Nc2ccc(S(=O)(=O)Nc3cc(C)on3)cc2)cc1C,-9.25

# Source: PubChem BioAssay AID588325 (National Center for Advancing Translational Sciences (NCATS), 2011)
